Nine molecules from PubChem BioAssay (NCI) can be followed below.

Test systems include SK-MEL-2 melanoma; SN12C renal; UO-31 renal; TK-10 renal; ACHN renal; CAKI-1 renal; A498 renal; CCRF-CEM leukemia; MOLT-4 leukemia; SR leukemia; OVCAR-8 ovarian; OVCAR-5 ovarian; SK-OV-3 ovarian; IGROV1 ovarian; OVCAR-3 ovarian; HS 578T breast; NCI/ADR-RES ovarian; RPMI-8226 leukemia; OVCAR-4 ovarian; EKVX NSCLC.
What all share (experiment): NCI-60 one-dose screen, 48 h (100 = growth as untreated, 0 = no growth, -100 = all killed)
Holding throughout (conditions): 10 µM unless noted

The panel holds about 83,000 compounds, 20% with a hit somewhere; the sample as a whole holds those more often.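 The test compound was applied at a single concentration to cells in 96-well plates for 48 hours, and percent growth was recorded.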 A number with no mark means an inactive call. The source made the active and inactive calls. How the source made its calls: active means growth percent below 10; inactive means the rest.

Take `O=C(c1ccccc1)C1OC1C(=O)c1ccccc1` (centres undefined): the growth with SK-MEL-2 melanoma is 34%; in the test on SN12C renal it was 28.2%; in the test with UO-31 renal, 60.1%; in the test on TK-10 renal, 36.9%; in the test on ACHN renal it was 33.1%; in the test on CAKI-1 renal, 14.6%. The growth was 95.6% with A498 renal; 12.1% in the test on CCRF-CEM leukemia; 45.6% in the test with MOLT-4 leukemia; 14.3% in the test with SR leukemia; 25.4% in the test with OVCAR-8 ovarian; 30.2% with OVCAR-5 ovarian. Besides, the growth with SK-OV-3 ovarian was 54.3%; in the test with IGROV1 ovarian it was 24.6%; with OVCAR-3 ovarian, 35.2%; in the test on HS 578T breast, 54.2%; in the test on NCI/ADR-RES ovarian, -18.5% (active).
With `COc1ccc(-c2cc(C(=O)Nc3ccc(Br)cc3)nc3[nH]c(=O)sc23)cc1`, the growth with SK-MEL-2 melanoma was -5.01% (active); in the test on SN12C renal, 20.4%; with UO-31 renal, 28.6%; in the test with TK-10 renal, 19.9%; in the test with ACHN renal, 54.8%; in the test on CAKI-1 renal it was 34.6%. Besides, the growth is -2.87% (active) in the test with A498 renal; 29.8% in the test with CCRF-CEM leukemia; 27.8% in the test on MOLT-4 leukemia; 65.1% with SR leukemia; 14.2% with RPMI-8226 leukemia; 43.1% with OVCAR-8 ovarian. In addition, the growth was 84.9% with OVCAR-5 ovarian; 34.2% in the test on OVCAR-4 ovarian; 26.7% in the test with SK-OV-3 ovarian; 25.2% with IGROV1 ovarian; 36.9% in the test with OVCAR-3 ovarian; 41.6% in the test on HS 578T breast. In addition, the growth in the test with NCI/ADR-RES ovarian is 40.7%.
On to `FC(F)(F)c1nn[nH]n1`, for which the growth in the test with SK-MEL-2 melanoma was 112%; with SN12C renal it was 105%; in the test on UO-31 renal, 99.1%; in the test on TK-10 renal it was 111%; in the test on ACHN renal, 109%; in the test with CAKI-1 renal, 97%. The growth in the test with A498 renal is 102%; with MOLT-4 leukemia it was 101%; in the test with SR leukemia, 104%; in the test on RPMI-8226 leukemia it was 89.5%; with OVCAR-8 ovarian, 105%; in the test on OVCAR-5 ovarian, 108%. Moreover, the growth is 111% with OVCAR-4 ovarian; 107% in the test on SK-OV-3 ovarian; 118% with IGROV1 ovarian; 104% in the test on OVCAR-3 ovarian; 111% with HS 578T breast.
With `CSc1ccc(/C=C2\C=C(CC(=O)NCc3ccc(C(=O)c4ccccc4)cc3)c3cc(F)ccc32)cc1`, the growth in the test on SK-MEL-2 melanoma was -3.62% (active); in the test with SN12C renal it was 9.57% (active); with UO-31 renal, 26.6%; in the test on TK-10 renal, 13.8%; in the test with ACHN renal, 2.09% (active); in the test on CAKI-1 renal it was 7.79% (active). For the same molecule, the growth was -10.5% (active) with A498 renal; 11.5% with CCRF-CEM leukemia; 10.3% in the test with SR leukemia; 15.2% with RPMI-8226 leukemia; 1.81% (active) in the test with OVCAR-8 ovarian; 25.2% in the test on OVCAR-5 ovarian. Besides, the growth was 10.9% with OVCAR-4 ovarian; -34.4% (active) in the test with SK-OV-3 ovarian; 10.3% in the test with IGROV1 ovarian; -60.1% (active) with OVCAR-3 ovarian; 2.68% (active) in the test on HS 578T breast; -34.6% (active) in the test on NCI/ADR-RES ovarian.
Consider `CCCCCCCCCCCCCCCC1=NC(C)(C)CN1C(C)C`, for which the growth is -67.9% (active) in the test with SK-MEL-2 melanoma; -36.3% (active) in the test on SN12C renal; -57.5% (active) in the test with UO-31 renal; -74.2% (active) with TK-10 renal; -58.3% (active) with ACHN renal; -45.4% (active) with CAKI-1 renal. Further, the growth with A498 renal is 63.4%; in the test on CCRF-CEM leukemia, -56.3% (active); in the test on SR leukemia, -49.7% (active); with OVCAR-8 ovarian it was -16.8% (active); in the test on OVCAR-5 ovarian, 56.2%; in the test on SK-OV-3 ovarian, -6.62% (active). Besides, the growth was -32.9% (active) with IGROV1 ovarian, -43.2% (active) with OVCAR-3 ovarian, -31.6% (active) with HS 578T breast and -22% (active) in the test on NCI/ADR-RES ovarian.
As for `CC(C)=CC[C@@H]1CC2(CC=C(C)C)C(=O)C(OC3(C(=O)c4ccccc4)C(=O)C4(CC=C(C)C)C[C@@H](CC=C(C)C)C(C)(C)C(CC=C(C)C)(C4=O)C3=O)(C(=O)c3ccccc3)C(=O)C(CC=C(C)C)(C2=O)C1(C)C` (some centres undefined), the growth in the test with SK-MEL-2 melanoma is -46.8% (active); in the test on SN12C renal it was -17.9% (active); with UO-31 renal it was -7.33% (active); in the test on TK-10 renal, 3.06% (active); with ACHN renal, 4.64% (active); in the test with CAKI-1 renal, 11.5%. The growth in the test with A498 renal was -58% (active); in the test on CCRF-CEM leukemia, 3.78% (active); with MOLT-4 leukemia, -11.9% (active); in the test with SR leukemia it was 4.95% (active); in the test on RPMI-8226 leukemia it was -23% (active); with OVCAR-8 ovarian, 1.06% (active). The growth with OVCAR-5 ovarian was 14.9%; in the test on OVCAR-4 ovarian, 20.4%; in the test on SK-OV-3 ovarian, 2.61% (active); in the test on IGROV1 ovarian, 15.5%; in the test with OVCAR-3 ovarian, -9.05% (active); with HS 578T breast, 1.98% (active). The growth with NCI/ADR-RES ovarian was 5.81% (active).
For `CCN1C(=O)N(CC)C2C1NN=c1s/c(=C\c3ccco3)c(=O)n12` (centres undefined), the growth in the test with SK-MEL-2 melanoma was 30%; in the test with SN12C renal, 47.5%; with UO-31 renal, 60%; in the test on TK-10 renal, 57.6%; in the test with ACHN renal, 54.9%; in the test with CAKI-1 renal, 46%. Further, the growth in the test with A498 renal is 21.5%; with CCRF-CEM leukemia, 10%; with MOLT-4 leukemia, 31.7%; in the test on SR leukemia, 17%; in the test with OVCAR-8 ovarian it was 27.8%; with OVCAR-5 ovarian it was 36.7%. The growth is 63.3% in the test with OVCAR-4 ovarian; 31.6% with SK-OV-3 ovarian; -12% (active) in the test with OVCAR-3 ovarian; 29.6% in the test on HS 578T breast; 9.31% (active) with NCI/ADR-RES ovarian.
Consider `CN1C(=O)N(C)C2C1NN=c1s/c(=C\c3ccc(C(F)(F)F)cc3)c(=O)n12` (centres undefined), for which the growth in the test on SK-MEL-2 melanoma was 47.7%; in the test with EKVX NSCLC, 45.2%; with SN12C renal it was 41.2%; in the test with UO-31 renal, 49.6%; with ACHN renal, 44.6%; in the test with CAKI-1 renal, 29.6%. Besides, the growth in the test with CCRF-CEM leukemia is 11.7%; in the test on MOLT-4 leukemia it was 37.2%; in the test with SR leukemia, 16.8%; in the test on OVCAR-8 ovarian, 29.1%; in the test on OVCAR-5 ovarian, 49.3%; in the test with OVCAR-4 ovarian it was 63.8%. Moreover, the growth in the test on SK-OV-3 ovarian was 32.1%; in the test on IGROV1 ovarian it was 46.4%; with OVCAR-3 ovarian, 3.49% (active); in the test with HS 578T breast, 18.5%; in the test with NCI/ADR-RES ovarian, 15.4%.
As to `COc1cc(C2CC(c3ccccc3)=NN2C=O)ccc1Oc1nc2c(c(=O)n(C)c(=O)n2C)n1C` (centres undefined), the growth with SK-MEL-2 melanoma is 101%; with SN12C renal, 49%; in the test with UO-31 renal it was 62.4%; in the test with TK-10 renal, 110%; with ACHN renal, 86.9%; in the test with CAKI-1 renal it was 79.4%. For the same molecule, the growth in the test on A498 renal was 81.3%; in the test on CCRF-CEM leukemia, 77.9%; in the test with MOLT-4 leukemia it was 62.2%; in the test on SR leukemia it was 67.4%; in the test with RPMI-8226 leukemia, 61.1%; with OVCAR-8 ovarian, 91.3%. Besides, the growth in the test with OVCAR-5 ovarian was 97.6%; in the test with OVCAR-4 ovarian, 65.3%; in the test on SK-OV-3 ovarian it was 125%; in the test with IGROV1 ovarian it was 77.7%; with OVCAR-3 ovarian, 103%; in the test on HS 578T breast, 75.8%. For the same molecule, the growth in the test with NCI/ADR-RES ovarian was 57.9%.
